This note sets out measurements from PubChem BioAssay (NCI).

This is part of a sample that, as a whole, favours compounds with a hit. Of some 83,000 tested, about 20% had one in any assay.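 Growth was measured after 48 h exposure to one concentration of compound in 96-well plates. Values under 10 count as active.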 Values without a mark were called inactive. Active and inactive are the calls of the source.

Holding throughout (assay): NCI-60 one-dose screen, 48 h (100 = growth as untreated, 0 = no growth, -100 = all killed)
Common to all, as to conditions: 10 µM unless noted

Test [1] concerns SR leukemia.
Test [2] deals with RPMI-8226 leukemia.
Test [3] deals with OVCAR-8 ovarian.
Test [4] relates to OVCAR-5 ovarian.
For test [5], the system named is OVCAR-4 ovarian.
The test system of test [6] is SK-OV-3 ovarian.
In test [7] the test system is IGROV1 ovarian.
The subject of test [8] is OVCAR-3 ovarian.
For test [9], the system named is HS 578T breast.
The test system of test [10] is NCI/ADR-RES ovarian.
For test [11], the system named is T-47D breast.
For test [12], the system named is BT-549 breast.
The test system of test [13] is MDA-MB-435 melanoma.
For test [14], the system named is SW-620 colon.
Test [15] deals with MCF7 breast.
In test [16] the test system is HCT-116 colon.
In test [17] the test system is HCC-2998 colon.
For test [18], the system named is KM12 colon.

Turning to `CC(=O)N/C(=C1/OC(C(O)C(O)C(O)CO)CN1C)[P+](c1ccccc1)(c1ccccc1)c1ccccc1` (centres undefined), the growth was 95.3% in test [1]; 99.7% in [2]; 102% in [3]; 99.5% in test [4]; 97.2% in test [5]; 93.8% in test [6]. The growth in [7] is 101%; in test [8], 112%; in test [9], 114%; in test [10] it was 101%; in [11] it was 103%; in [12] it was 102%. The growth was 103% in test [13]; 104% in test [14]; 92.8% in test [15]; 100% in test [16]; 97.7% in [17]; 103% in test [18].
For the molecule `CN1CCN(CCOc2ccc(-c3cnc4c(-c5ccc(C(F)(F)F)cc5)cnn4c3)cc2)CC1`, the growth in [1] was -8.03% (active); in test [2] it was 1.38% (active); in [3], 27.2%; in test [4], 79.7%; in test [5], 57.2%; in test [6], 85.6%. The growth in test [7] is 38.8%; in test [8], -3.51% (active); in [9], 56%; in test [10] it was 52.8%; in test [11], 27.1%; in test [12] it was 47.8%. The growth in test [13] is 11.8%; in test [14], -63.1% (active); in test [15] it was 10.3%; in [16], -55.3% (active); in [17] it was 33.1%; in [18], -28.1% (active).
Regarding `CCN(CC)S(=O)(=O)c1ccc(S(=O)(=O)N2CCC[C@@H](C(=O)N3CCN(C(=O)OC(C)(C)C)CC3)C2)cc1`, the growth in test [1] was 31.7%; in test [2], 53.7%; in [3] it was 63.3%; in test [4] it was 102%; in [5], 26.1%; in test [6], 90.5%. The growth in test [7] was 86.1%; in test [8], 73.5%; in test [9], 87.2%; in [10] it was 62%; in test [11], 44.5%; in test [12], 61.5%. The growth is 60.6% in test [13]; 80.4% in test [14]; 49.3% in test [15]; 54.1% in test [16]; 89.6% in test [17]; 76.9% in test [18].
`O=C1OCC2=C1C(c1cccc(F)c1)c1cc3c(cc1N2CCO)OCO3` (centres undefined): the growth was 16.7% in test [1]; 17.5% in test [2]; 34.5% in [3]; 63.6% in [4]; 57.3% in [5]; 19.5% in test [6]. Moreover, the growth in test [7] is 40%; in [8], 2.41% (active); in [9], 17.8%; in test [10], 25.4%; in test [11], 21.3%; in [12], 32.8%. In addition, the growth in test [13] is -0.149% (active); in [14] it was 15.8%; in [15], 20%; in test [16], 18.2%; in [17], 77%; in test [18], 25.3%.
In the case of `N#Cc1c(Nc2ccc(F)cc2)n[nH]c1-c1cccs1`, the growth was 107% in test [1]; 97.3% in [2]; 105% in [3]; 100% in test [4]; 92% in [5]; 115% in test [6]. Besides, the growth in test [7] is 71.8%; in test [8] it was 109%; in [9], 101%; in [10], 100%; in [11] it was 86%; in test [12] it was 98.3%. For the same molecule, the growth in test [13] is 99.5%; in [14], 101%; in test [15] it was 80.9%; in test [16], 100%; in test [17] it was 98.6%; in [18] it was 98.1%.
In the case of `COc1cc(C(=O)C(=O)c2cc(OC)c(O)c(OC)c2)cc(OC)c1O`, the growth in test [1] is 103%; in [2] it was 91.3%; in test [3] it was 102%; in test [4] it was 97%; in test [5], 101%; in test [6], 103%. Moreover, the growth in test [7] was 117%; in test [8], 103%; in test [9] it was 110%; in [10], 101%; in test [11] it was 98.1%; in test [12], 120%. Further, the growth in [13] is 103%; in test [14], 105%; in [15], 96.5%; in [16] it was 104%; in test [17], 92.1%; in [18], 107%.
With `C[C@@H]1O[C@@H](O[C@@H]2C[C@H](c3ccc4c(c3O)C(=O)C3=C(C4=O)[C@@]4(O)C(=O)C[C@](C)(O)C[C@@]4(O)C=C3)O[C@H](C)[C@H]2O)C[C@H](O)[C@@H]1O`, the growth was 76.7% in [1]; 92% in test [2]; 96.7% in test [3]; 102% in test [4]; 92% in test [5]; 106% in test [6]. For the same molecule, the growth in [7] was 91.2%; in [8] it was 105%; in test [9], 94.4%; in test [10] it was 91.8%; in test [11], 93.8%; in test [12], 100%. For the same molecule, the growth in [13] was 103%; in test [14], 95%; in test [15], 91.8%; in test [16] it was 98.9%; in [17], 102%; in [18] it was 99.7%.
As for `CC(C)(C)C(=O)/C=C/c1ccc([N+](=O)[O-])cc1`, the growth in test [1] is 8.57% (active); in test [2] it was 23.5%; in test [3], 76.8%; in test [4], 108%; in test [5], 91.5%; in [6], 98.7%. The growth in test [7] was 96%; in [8] it was 84.9%; in test [9], 90.2%; in [10], 60.2%; in test [11] it was 65.8%; in test [12], 78.5%. In addition, the growth is 47.1% in test [13]; 20% in test [14]; 8.67% (active) in [15]; 42.2% in test [16]; 119% in test [17]; 31.9% in test [18].
